Drawing on PubChem BioAssay, this text covers z-score and composite z-score for 12 compounds.

Assay [1] in a line: HepG2 liver cancer cell viability effects, profiling panel, resazurin fluorescence, 24 h, PK04 Diversity Set (AID 1172). Further: test concentration not given here. The conditions noted are these: higher = more signal. Background: Alamar Blue is a resazurin reagent that responds to reducing activity.
Assay [2] can be described thus: basal S. cerevisiae growth modulation, no modifier, primary screen, OD600, strain BY4716, 24 h, basal condition (AID 1173). The conditions noted are these: OD600, 24 h, higher = more signal, called active from +8 up or from −8 down.
Assay [3] in a line: MM1S myeloma cell viability, profiling panel, resazurin fluorescence, basal, 24 h, PK04 Diversity Set (AID 1174). Further: test concentration not given here. Particulars: higher = more signal, called active from +8 up or from −8 down.
Assay [4] has as its target Dihydroorotate dehydrogenase (quinone), mitochondrial (Plasmodium falciparum (isolate 3D7)) (UniProt Q08210). Briefly: PfDHODH enzyme inhibitors, primary screen, biochemical, C-terminal His tag, absorbance 600 nm (AID 1175).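 Further: recombinant parasite enzyme with a five histidine tag at its C terminus; test concentration not given here.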 Particulars: DCIP absorbance 600 nm, higher = more signal, called active from +8 up or from −8 down.
The nature of assay [5]: P. aeruginosa biofilm formation inhibitors, primary screen, strain PAO1, LB-PBS medium, absorbance 600 nm (AID 1176). Further: test concentration not given here. Particulars: P. aeruginosa PAO1 growth/biofilm, A600, 12 h; higher = more signal.
A short description of assay [6]: S. cerevisiae RM11-1a growth modifiers, primary screen, strain RM11-1a, OD600, basal, 24 h (AID 1177).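 Further: cultures grown under basal conditions with no added stressor; test concentration not given here.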 The conditions noted are these: OD600, 24 h, higher = more signal, called active from +8 up or from −8 down.
Assay [7] is described as follows: E. coli acrAB mutant growth effects, primary screen, E. coli filamentation inducers, strain DRC39, OD650, 24 h (AID 1178).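 Further: growth measured as culture turbidity by optical density at 650 nm; test concentration not given here.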 The conditions noted are these: higher = more signal, called active from +8 up or from −8 down.
A short description of assay [8]: E. coli acrAB mutant growth effects, primary screen, E. coli filamentation inducers, strain DRC39, OD650, 48 h (AID 1179).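 Further: screen aims at cell division blockers that make cells filament.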 The conditions noted are these: E. coli DRC39 delta-acrAB growth, higher = more signal, called active from +8 up or from −8 down.
Assay [9] in a line: RPMI8226 myeloma cell viability, profiling panel, resazurin fluorescence, basal, 24 h, PK04 Diversity Set (AID 1180).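 Further: RPMI8826 multiple myeloma cell line at 5000 cells per well; test concentration not given here.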 The conditions noted are these: higher = more signal.
Assay [10] addresses E3 ubiquitin-protein ligase XIAP (Homo sapiens) (UniProt P98170). Kind of assay: XIAP binders, primary screen, biophysical, small-molecule microarray, fluorescence 635 nm (AID 1181).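 Further: score merges 667 nm emission and signal to noise over triplicate slides.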 The conditions noted are these: small-molecule microarray binding, higher = more signal.

The structures appear in SMILES notation. Activity calls are given as the source filed them. Unless noted, how the calls were made is not given here.

E3 ubiquitin-protein ligase XIAP (Homo sapiens), sequence (P98170 whole entry, looked up): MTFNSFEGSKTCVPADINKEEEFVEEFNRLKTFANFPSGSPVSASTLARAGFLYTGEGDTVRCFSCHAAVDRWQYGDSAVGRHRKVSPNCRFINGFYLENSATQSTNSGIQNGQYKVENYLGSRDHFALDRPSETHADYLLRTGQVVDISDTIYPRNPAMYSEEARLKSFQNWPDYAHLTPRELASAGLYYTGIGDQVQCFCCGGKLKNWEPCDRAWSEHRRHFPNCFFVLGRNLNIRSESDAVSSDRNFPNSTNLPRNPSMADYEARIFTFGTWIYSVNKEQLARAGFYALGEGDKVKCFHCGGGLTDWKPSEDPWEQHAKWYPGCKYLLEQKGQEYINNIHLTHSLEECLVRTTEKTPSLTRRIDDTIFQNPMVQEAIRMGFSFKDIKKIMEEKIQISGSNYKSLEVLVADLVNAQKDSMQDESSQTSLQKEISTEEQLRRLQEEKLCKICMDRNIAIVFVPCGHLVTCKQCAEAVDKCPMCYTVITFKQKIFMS
Dihydroorotate dehydrogenase (quinone), mitochondrial (Plasmodium falciparum (isolate 3D7)), sequence (Q08210 whole entry, looked up): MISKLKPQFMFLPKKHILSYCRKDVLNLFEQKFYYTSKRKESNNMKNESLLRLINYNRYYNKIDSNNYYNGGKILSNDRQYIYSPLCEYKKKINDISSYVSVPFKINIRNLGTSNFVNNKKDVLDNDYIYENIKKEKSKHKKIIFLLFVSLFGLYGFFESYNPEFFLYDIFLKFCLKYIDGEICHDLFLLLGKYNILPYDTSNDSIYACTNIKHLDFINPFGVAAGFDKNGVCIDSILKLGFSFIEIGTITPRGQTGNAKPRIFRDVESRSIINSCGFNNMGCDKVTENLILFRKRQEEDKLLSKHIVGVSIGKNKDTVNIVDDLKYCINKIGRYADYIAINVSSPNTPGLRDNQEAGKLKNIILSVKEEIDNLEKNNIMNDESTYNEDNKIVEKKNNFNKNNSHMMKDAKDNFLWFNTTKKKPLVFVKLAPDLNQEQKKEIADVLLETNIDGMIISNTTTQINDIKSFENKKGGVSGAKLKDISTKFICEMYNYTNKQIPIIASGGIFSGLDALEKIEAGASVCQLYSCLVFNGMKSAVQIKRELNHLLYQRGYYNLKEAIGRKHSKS

As for `COC(=O)[C@@]1(Cc2ccccc2)[C@H]2c3cc(C(=O)N(C)C)n(Cc4cc(F)c(F)c(F)c4)c3C[C@H]2CN1C(=O)c1ccccc1`, the z-score in assay [1] is 0.0126; in assay [2], 0.989 (inactive); in [3] it was -0.402 (inactive); in [5], -0.0019 (inactive); in assay [6] it was 0.968 (inactive); in assay [7] it was 0.194 (inactive). For the same compound, the figures for the z-score in [8] and in [9] were 0.322 (inactive) and -0.963, respectively. Moreover, the values for the composite z-score in [4] and in assay [10] were -0.258 (inactive) and 0.272, respectively.
For `C#C[C@H](O[Si](C#CCCCCCC)(C(C)C)C(C)C)c1ccccc1`, the z-score in [1] was 0.465; in assay [2], 0.0181 (inactive); in [3], 0.221 (inactive); in assay [5], -0.984 (inactive); in assay [6], -0.0669 (inactive); in [7], 0.0687 (inactive). The z-score in [8] is 0.577 (inactive); in assay [9], 0.783. Further, the composite z-score in [4] was -0.719 (inactive); in assay [10] it was 0.0406.
For the compound `COCCCNC(=O)[C@]1(Cc2ccccc2N=[N+]=[N-])N=C(c2ccc(OCCCO)cc2)O[C@@H]1c1ccccc1CN=[N+]=[N-]`, the z-score in assay [1] is -0.412; in [2] it was 0.0634 (inactive); in assay [3], -2.16 (inactive); in assay [5] it was 1.83 (inactive); in assay [6] it was -0.22 (inactive); in assay [7] it was 2.79 (inactive). Moreover, the z-score is 0.499 (inactive) in assay [8] and -2.01 in [9]. For the same compound, the composite z-score in assay [4] is 0.0785 (inactive); in [10], 0.283.
With `[N-]=[N+]=NCc1ccccc1[C@@H]1OC(c2ccc(OCCCO)cc2)=N[C@]1(Cc1ccccc1)C(=O)O`, the z-score is 1.18 in assay [1]; -3.03 (inactive) in [2]; 0.615 (inactive) in assay [3]; 0.466 (inactive) in assay [5]; 0.703 (inactive) in assay [6]; 0.305 (inactive) in [7]. The z-score was -0.108 (inactive) in assay [8] and 0.469 in assay [9]. Moreover, the composite z-score in [4] was -0.101 (inactive); in assay [10], -0.0731.
Regarding `C=CCOC(=O)[C@H]1[C@@H]2C(=O)O[C@@H](c3ccccc3)[C@@H](c3ccccc3)N2[C@@H](c2ccc(OCCOC(=O)[C@@H]3C[C@@H]4C(=O)NCC(=O)N4[C@@H]3c3ccc(O)cc3)cc2)[C@]12C(=O)Nc1ccc(I)cc12`, the z-score in [1] is -0.247; in [2], 0.528 (inactive); in assay [3] it was -0.897 (inactive); in assay [5], 2.27 (inactive); in assay [6], 0.305 (inactive); in assay [7] it was -0.641 (inactive). The z-score is -0.51 (inactive) in [8] and -0.433 in assay [9]. Also, the composite z-score in assay [4] is 0.31 (inactive); in assay [10], -0.0066.
With `COC(=O)[C@@]1(Cc2ccc(OC)cc2)[C@H]2c3cc(C(=O)N4CCCC4)n(CCN4CCOCC4)c3C[C@H]2CN1C(=O)c1ccccc1`, the z-score is 0.142 in [1]; 0.642 (inactive) in assay [2]; -0.0281 (inactive) in assay [3]; 0.231 (inactive) in assay [5]; 0.48 (inactive) in assay [6]; 0.0378 (inactive) in assay [7]. The z-score in assay [8] is 0.484 (inactive); in assay [9], 0.639. Besides, the composite z-score in assay [4] was -1.33 (inactive); in [10], 0.0305.
With `COc1ccc(C#Cc2ccc3c(c2)[C@]2(C(=O)N3)[C@H](C(=O)N3CCc4cc(OC)c(OC)cc4C3)[C@H]3C(=O)O[C@H](c4ccccc4)[C@H](c4ccccc4)N3[C@@H]2c2ccc(OCCO)cc2)cc1`, the z-score is 0.0594 in assay [1]; 2.37 (inactive) in assay [2]; -0.0819 (inactive) in [3]; 1.66 (inactive) in assay [5]; 4.19 (inactive) in [6]; 0.452 (inactive) in [7]. Further, the z-score in assay [8] is 0.593 (inactive); in assay [9], 1.5. The composite z-score in assay [4] is -1.04 (inactive); in assay [10], -0.209.
As to `COC(=O)[C@@]1(Cc2ccc(OC)cc2)[C@H]2c3cc(C(=O)N(C)C)n(Cc4ccc(OC)c(OC)c4)c3C[C@H]2CN1C(=O)c1ccccc1`, the z-score in assay [1] is -0.962; in assay [2] it was 2.46 (inactive); in assay [3] it was -1.67 (inactive); in assay [5], 0.964 (inactive); in assay [6], 2.19 (inactive); in [7] it was -0.558 (inactive). The z-score in [8] is 0.0309 (inactive); in assay [9], -2.28. The composite z-score in assay [4] is 0.697 (inactive); in assay [10], 0.124.
Consider `CCOC(=O)C[C@H]1[C@H](OC(=O)c2ccc(C(=O)c3ccccc3)cc2)[C@@H](NC(=O)c2ccc3ccccc3n2)c2cc(OCCCO)ccc2N1C(=O)c1ccc2ccccc2n1`, for which the z-score in assay [1] was 0.44; in assay [2], -0.0495 (inactive); in assay [3], 0.433 (inactive); in [5], 0.808 (inactive); in [6] it was 0.081 (inactive); in assay [7], 0.322 (inactive). The z-score in [8] is 0.388 (inactive); in [9], 0.416. Besides, the composite z-score in assay [4] was 0.681 (inactive); in assay [10], -0.0525.
With `O=C1C2C=CC(C(O)c3ccc(-c4ccccc4)s3)N(Nc3ccccc3F)C2C(=O)N1c1ccccc1` (stereo not given), the z-score in assay [1] was -1.5; in assay [2], 0.025 (inactive); in assay [3], -1.38 (inactive); in [5], 0.366 (inactive); in assay [6], 1.19 (inactive); in assay [7] it was -0.516 (inactive). The z-score was -0.795 (inactive) in assay [8] and -1.6 in assay [9]. Besides, the composite z-score in [4] was 0.853 (inactive); in assay [10], 0.0101.
With `C[n+]1ccc2ccc(O)cc2c1`, the z-score in assay [1] is 0.0027; in [2], -1.06 (inactive); in assay [3], 0.242 (inactive); in [5], -0.131 (inactive); in assay [6] it was 0.582 (inactive); in assay [7], 0.0452 (inactive). The figures for the z-score in assay [8] and in assay [9] were -0.0896 (inactive) and -0.654, respectively. In addition, the composite z-score in [4] was -0.843 (inactive); in [10], 0.473.
On to `COCCOC(=O)N1C(=O)[C@@]2(c3cc(C#CCC(C(=O)OC)C(=O)OC)ccc31)[C@H](c1ccccc1OCCO)N1[C@H](c3ccccc3)[C@H](c3ccccc3)OC(=O)[C@H]1[C@@H]2C(=O)Nc1nc2ccccc2s1`, for which the z-score in assay [1] is 0.513; in assay [2], -0.561 (inactive); in assay [3], 0.951 (inactive); in [5] it was 3.41 (inactive); in assay [6], -0.929 (inactive); in assay [7], 1.28 (inactive). Further, the figures for the z-score in assay [8] and in assay [9] were 1.76 (inactive) and 0.599, respectively. Moreover, the figures for the composite z-score in [4] and in [10] were -1.19 (inactive) and -0.0785, respectively.
